Test results from PubChem BioAssay AID504332 (National Center for Advancing Translational Sciences (NCATS), 2011).
The whole screen tested about 350,000 compounds, of which about 31,000 (8.9%) were called active. Roughly 15% stayed inconclusive and do not appear here. Calls come from the whole dose curve; as a rule, active = well fitted inhibition curve with a large enough effect; inconclusive = small, poorly fitted or top-dose-only effect; inactive = no such curve, though single readings can be large or run the other way. What follows is part of a selection rich in actives, with near analogues and random picks from the rest.

Target: Histone-lysine N-methyltransferase EHMT2 (Homo sapiens) (UniProt Q96KQ7)
Sequence (Q96KQ7 913-1193 limits assumed): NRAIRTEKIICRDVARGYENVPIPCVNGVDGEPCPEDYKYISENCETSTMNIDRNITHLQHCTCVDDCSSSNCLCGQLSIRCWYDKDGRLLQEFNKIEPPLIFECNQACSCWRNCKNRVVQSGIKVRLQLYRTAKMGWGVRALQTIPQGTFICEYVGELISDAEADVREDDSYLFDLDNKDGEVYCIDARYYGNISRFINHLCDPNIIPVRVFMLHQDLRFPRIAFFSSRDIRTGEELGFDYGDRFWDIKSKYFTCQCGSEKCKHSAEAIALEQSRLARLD
Assay: qHTS Assay for Inhibitors of Histone Lysine Methyltransferase G9a; note: nearly all actives have a fitted effect of over 75% in size
Conditions: G9a H3K9 monomethylation, AlphaScreen, 2 h; series mostly up to 59 µM; activity, negative = inhibition: at the top concentration
Outline: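 Compounds were preincubated with 20 nM G9a for 15 min, after which biotinylated H3K9 peptide (500 nM) and SAM (20 uM) started a 2 h room-temperature reaction. Monomethylated product was quantified by antibody-based AlphaScreen chemiluminescence.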
% is set by controls: 0 for no effect and ±100 for the full control effect; potency is the fitted concentration of half-maximal effect.

SMILES | activity, negative = inhibition | Potency
O=C(C1=C(O)C(=O)N(Cc2ccccc2)C1c1ccco1)c1ccco1 (stereo unspecified) | 0.744% [at 12.7 µM] (inactive) | –
COC(=O)C(C)C1Sc2ccccc2NC1=O (stereo unspecified) | 14.7% [at 12.7 µM] (inactive) | –
O=C(NCC(c1ccco1)N1CCc2ccccc21)c1cccc(F)c1 (stereo unspecified) | – | 50.1 µM (active)
COc1cc2c(cc1OC)[C@@H](Cc1cc(OC)c(OC)c(OC)c1)[N+](C)(CCCOC(=O)CC/C=C/CCC(=O)OCCC[N+]1(C)CCc3cc(OC)c(OC)cc3[C@H]1Cc1cc(OC)c(OC)c(OC)c1)CC2 (stereo partly specified) | 6.96% [at 12.7 µM] (inactive) | –
Cc1cc(C(=O)Nc2cccc(C(F)(F)F)c2)c2c(C)nn(-c3cccc(F)c3)c2n1 | 5.99% (inactive) | –
COc1ccccc1CN1CCNC(=O)C1CC(=O)N(C)CC1CCOCC1 (stereo unspecified) | 13.6% [at 0.0925 µM] (inactive) | –
COC(=O)C1=C(C(=O)OC)C(c2cc([N+](=O)[O-])ccc2O)c2sc(=O)[nH]c2S1 (stereo unspecified) | – | 44.7 µM (active)
CCOC(=O)C1=C(O)/C(=C/c2cc(C)n(-c3ccccc3)c2C)N=C1C | – | 50.1 µM (active)
O=C(Cn1c(=O)nc(-c2ccccc2)c2cc(Cl)ccc21)NCc1ccc(Cl)cc1 | -4.4% (inactive) | –
CCOC(=O)c1ccc(NC(=O)CCn2cnnn2)cc1 | -3.16% (inactive) | –
COc1ccccc1NC(=S)N1CCN(C(c2ccccc2)c2ccccc2)CC1 | – | 28.2 µM (active)
CC(=O)Nn1cc2c(=O)n(C)c(=O)n(C)c2c1 | – | 35.5 µM (active)
COc1cccc(-n2c(=S)[nH]c3c(oc4ccccc43)c2=O)c1 | – | 44.7 µM (active)
O=S(=O)(Nc1cccc(-c2ccc(N3CCOCC3)nn2)c1)c1ccc(Cl)c(Cl)c1 | -30.6% [at 102 µM] (inactive) | –
COC(=O)c1sc2ncccc2c1-n1c(C)ccc1C | -7.5% (inactive) | –
CCOC(=O)c1ccc(NC(=O)Cn2c(=O)n(-c3ccc(C)cc3)c(=O)c3c2cnn3C)cc1 | 2.42% (inactive) | –
Cc1cc(NC(=O)CSc2nccn2-c2ccc([N+](=O)[O-])cc2)no1 | -0.25% [at 102 µM] (inactive) | –
O=C(COc1ccc(Cl)cc1)Nc1ccccc1OCc1cc(=O)n2ccccc2n1 | 7.45% (inactive) | –
O=C(NNC(=O)c1cc(-c2ccccc2Cl)nc2ccccc12)c1csc(N2CCOCC2)n1 | 10% [at 2.33 µM] (inactive) | –
COc1ccccc1NC(=O)c1cc(C2CC2)nc2c1c(C)nn2-c1ccc(C)cc1 | 3.8% (inactive) | –
Cc1cc(C)cc(NC(=O)c2cnc3sc(N4CCCC4)nn3c2=O)c1 | 4.91% (inactive) | –
CC(=O)NC12CC3CC(C1)CC(C(=O)N1CCN(S(=O)(=O)c4cccs4)CC1)(C3)C2 | 5.2% [at 12.7 µM] (inactive) | –
COC(=O)c1ccc(NC(=O)CSc2nnc(Cc3cccn3C)n2-c2ccc(F)cc2)cc1 | – | 44.7 µM (active)
Cn1c(=O)n(C)c2cc(/C=N/NC(=O)c3cccc(Br)c3)ccc21 | 20.1% (inactive) | –

SMILES | activity, negative = inhibition | Potency
CC1CCCN(c2csc3ccc(F)cc3c2=O)C1 (stereo unspecified) | -8.07% (inactive) | –
CCOc1cc2[nH]c(=S)n(Cc3ccc(C(=O)N4CCN(C)CC4)cc3)c(=O)c2cc1OCC | 4.55% [at 102 µM] (inactive) | –
S=c1[nH]nc(Nc2ccccc2)s1 | – | 1.12 µM (active)
O=C(CNS(=O)(=O)c1ccccc1)N1CCN(C(=O)c2ccco2)CC1 | -0.876% (inactive) | –
O=C(CN1C(=O)COc2ccc(Cl)cc21)N1CCOCC1 | 78.5% [at 102 µM] (inactive) | –
CCOc1ccc(CCNC(=O)Cn2nc(CC)n3c(cc4sc(CC)cc43)c2=O)cc1OCC | -35.1% (inactive) | –
COc1ccccc1-n1c(-c2ccc(C)cc2)cn2c3c(=O)n(C)c(=O)n(C)c3nc12 | -26.8% (inactive) | –
COc1ccc(CCNCc2c(C(=O)O)c(C)n(Cc3cccc(C)c3)c2C)cc1OC | 0.213% (inactive) | –
CCCCN1C(=O)C(C)=C(C)C1OCCc1ccc(OC)c(OC)c1 (stereo unspecified) | -12% [at 0.501 µM] (inactive) | –
Cc1cc2c(c(=O)n1Cc1ccccc1)C1O[C@](CCCCN3C(=O)c4ccccc4C3=O)(Cc3ccccc31)O2 | -0.249% [at 2.33 µM] (inactive) | –
COCc1nnc(NC(=O)CS(=O)(=O)Cc2ccccc2)s1 | -27% [at 12.7 µM] (inactive) | –
O=C(CCC(=O)N1CCN(S(=O)(=O)c2ccccc2)CC1)NC1CCCc2ccccc21 (stereo unspecified) | 11.3% (inactive) | –
COc1ccc(C(=O)CC(=O)C(=O)Nc2cc([N+](=O)[O-])ccc2OC)cc1 | 13.4% [at 102 µM] (inactive) | –
CC(NC(=O)CCc1cn(Cc2ccccc2Cl)c2ccccc12)c1ccccc1 (stereo unspecified) | -4.01% (inactive) | –
Cc1c(C(C)CCCO)oc(=O)c2c1Oc1c(C)c(C(C)C[C@@H](C)O)oc(=O)c1C2 (stereo partly specified) | 9.9% [at 2.33 µM] (inactive) | –
Brc1ccccc1C1Nc2cccc3cccc(c23)N1 | – | 44.7 µM (active)
CN1C(=O)/C(=C\c2cc(Br)cs2)c2ccccc21 | – | 10 µM (active)
O=C(CSc1ncn[nH]1)Nc1nsc(-c2ccccc2)n1 | 2.39% (inactive) | –
CNC(=S)N/N=C/c1cn(Cc2ccc(C)cc2)c2ccccc12 | – | 44.7 µM (active)
COc1ccc(C2CC(c3ccccc3)=NN2C(=O)COC(=O)COc2ccccc2)cc1 (stereo unspecified) | -3.35% [at 102 µM] (inactive) | –
Cc1ccc(CSCC(N)C(=O)O)cc1 (stereo unspecified) | – | 15.8 µM (active)
Cc1cccc(N(C(=O)Cc2cccs2)C(C(=O)NCc2ccco2)c2ccncc2)c1 (stereo unspecified) | 5.39% [at 102 µM] (inactive) | –
COc1ccc(NC(=S)N2CCCC(CO)C2)c(OC)c1 (stereo unspecified) | -13.8% [at 102 µM] (inactive) | –
COc1ccc(C[C@H](C(=O)O)N2C(=O)c3ccc(C(=O)O)cc3C2=O)cc1 | 8.45% [at 12.7 µM] (inactive) | –

SMILES | activity, negative = inhibition | Potency
COc1cccc2c1cc1c(=O)n(CC(=O)N3CCN(c4cccc(Cl)c4)CC3)nc(C)n12 | 0.803% (inactive) | –
O=C(Nc1ccc2c(c1)OCO2)C1CC1(Cl)Cl (stereo unspecified) | 2.4% [at 12.7 µM] (inactive) | –
O=C(COc1ccccc1F)OCc1cc(=O)n2nc(C3CCCCC3)sc2n1 | 8.46% (inactive) | –
COc1ccc(C)cc1NC(=O)CCc1c(C)nn(-c2ccc(N3CCOCC3)nn2)c1C | -3.72% (inactive) | –
COc1ccc(C=C(C#N)C#N)c(CSc2ccccn2)c1 | 1.76% [at 102 µM] (inactive) | –
CCN(CC(=O)Nc1ccc(S(=O)(=O)N2CCCC2)cc1)CC(=O)Nc1cccc(OC)c1 | – | 31.6 µM (active)
CCOC(=O)c1ccc(NC(=O)CCS(=O)(=O)c2ccc3c(c2)oc(=O)n3C)cc1 | -6.14% (inactive) | –
O=C(N/N=C/c1ccc([N+](=O)[O-])cc1)c1c[nH]c2ccccc12 | -27.9% [at 102 µM] (inactive) | –
CCc1nnc(NS(=O)(=O)c2ccc(NC(=S)NC(=O)c3cccs3)cc2)s1 | -49.2% [at 102 µM] (inactive) | –
CCCCCn1c(=O)[nH]c2cc(C(=O)Nc3cc(C)cc(C)c3)ccc2c1=O | 3.83% (inactive) | –
CCCOc1ccc(C(=O)Nc2ccc3oc(-c4cccc(Cl)c4Cl)nc3c2)cc1 | -29.8% (inactive) | –
Cc1cc(F)ccc1NS(=O)(=O)c1ccc(-n2cccn2)cc1 | -7.8% (inactive) | –
O=C(O)c1cccc(N2C(=O)Nc3ccccc3N2O)c1 | -16.3% (inactive) | –
O=C(N/N=C/c1ccccc1O)C1CCCC1 | 36.3% [at 102 µM] (inactive) | –
COc1cccc(CNCc2c(C(=O)O)n(Cc3ccc(C)cc3)c3cc(C)ccc23)c1OC | -34.2% (inactive) | –
COc1ccc(-c2csc3ncnc(N4CCN(S(=O)(=O)c5cccc(F)c5)CC4)c23)cc1 | -11.1% [at 2.33 µM] (inactive) | –
COc1ccc(-c2nn(-c3ccccc3)cc2C(=O)Nc2nc(CC(C)=O)ns2)cc1 | -1.95% (inactive) | –
O=S(=O)(NCC1OCCc2ccccc21)c1ccccc1 (stereo unspecified) | -24.8% [at 2.33 µM] (inactive) | –
COc1ccc(OCCn2cc(C(=O)C3CCCCC3)c3ccccc32)cc1 | 29.3% (inactive) | –
CCCc1[nH]nc2c1C(c1c(C)nn(-c3ccccc3)c1Cl)C(C#N)=C(N)O2 (stereo unspecified) | -26.6% [at 12.7 µM] (inactive) | –
O=C(NCCC1CCCCN1S(=O)(=O)c1ccccc1)C(=O)NCC1CCCO1 (stereo unspecified) | 10.2% [at 0.501 µM] (inactive) | –
CCCCn1c(SCC(=O)N2CCCC2=O)nc2cc(S(N)(=O)=O)ccc21 | 76.1% [at 2.33 µM] (inactive) | –
Oc1ccccc1CN1CCN(C(c2ccccc2)c2ccccc2)CC1 | – | 28.2 µM (active)
CN(Cc1ccccc1)C(=O)c1cn(C)c2ccc(S(=O)(=O)N3CCCCC3)cc2c1=O | -1.71% (inactive) | –

SMILES | activity, negative = inhibition | Potency
COc1ccc(-c2nc3scc(CCNS(=O)(=O)c4cc(F)ccc4OC)n3n2)cc1OC | 7.7% (inactive) | –
CC(=O)Nc1nc2ccccc2n1Cc1ccc(C)cc1 | 1.65% [at 102 µM] (inactive) | –
CCOc1cc(C2C(C(=O)c3ccco3)=C(O)C(=O)N2Cc2ccccc2)ccc1O (stereo unspecified) | – | 44.7 µM (active)
Cc1ccc(-c2csc3nnc(SCC(=O)NCc4ccco4)n23)cc1 | – | 17.8 µM (active)
COc1ccc(Nc2ncc3c(n2)CCN(C(=O)OC(C)(C)C)C3)cc1 | -31.3% (inactive) | –
COc1ccc(-n2c(SCC(N)=O)nc3c(oc4ccccc43)c2=O)cc1 | -2.44% (inactive) | –
C[C@H](NC(=O)c1ccccc1)C(=O)OCC(=O)c1c[nH]c2ccccc12 | -6.84% (inactive) | –
CC(C)N(C(=O)CSc1nnc(NC2CC2)s1)c1ccccc1 | -6.53% [at 0.501 µM] (inactive) | –
COc1ccc(OCCC(=O)c2ccc(OC)cc2)cc1 | -34.9% [at 102 µM] (inactive) | –
O=C(/C=C/c1ccc(Cl)cc1)Nc1ccc(S(=O)(=O)Nc2ncccn2)cc1 | 0.147% [at 102 µM] (inactive) | –
CCOc1cccc2sc(N3CCN(C(=O)C4CC4)CC3)nc12 | -15.9% (inactive) | –
CCN(C(=O)COC(=O)c1c(C)nn(-c2ccccc2)c1Cl)c1c(N)n(Cc2ccccc2)c(=O)[nH]c1=O | -45.7% [at 102 µM] (inactive) | –
Brc1ccc(C2=CC(c3ccco3)n3ncnc3N2)cc1 (stereo unspecified) | – | 12.6 µM (active)
CCOc1ccc(NC(=O)CC2C(=O)N(c3cccc(OC)c3)C(=O)N2C2CCCCC2)cc1 (stereo unspecified) | -36.5% (inactive) | –
C/C=C(/C)C(=O)OC1Cc2c(ccc3ccc(=O)oc23)OC1(C)C (stereo unspecified) | 25.6% [at 12.7 µM] (inactive) | –
Cc1ccc(S(=O)(=O)N(C)C)cc1NC(=O)C(C)OC(=O)c1ccc2ccccc2n1 (stereo unspecified) | 10.5% [at 2.33 µM] (inactive) | –
CCOc1ccccc1NC(=O)Cn1c(=O)n(-c2cccc(C)c2)c(=O)c2c1c1cc(OC)ccc1n2C | 3.71% (inactive) | –
O=C1NC(=O)C2C1C(c1ccc([N+](=O)[O-])cc1)=NN2Cc1ccccc1 (stereo unspecified) | – | 50.1 µM (active)
O=C1CC(c2ccccc2)CC(O)=C1C=NCCN1CCOCC1 (stereo unspecified) | – | 12.6 µM (active)
Cc1c(Cl)cccc1NC(=O)C1CCCN(C(=O)c2cnn(-c3ccccc3)c2-n2cccc2)C1 (stereo unspecified) | -2.57% (inactive) | –
CC(=O)c1c(-c2ccccc2)c2ccccc2[nH]c1=O | -27.3% [at 102 µM] (inactive) | –
COC(=O)c1cccc(Cn2nnc3sc4c(c3c2=O)CCC(C(C)(C)C)C4)c1 (stereo unspecified) | -31.9% (inactive) | –
COc1ccc(C)cc1NC(=O)COCc1cc(-c2cccs2)on1 | 8.56% (inactive) | –
O=C(CSc1nnc(CNC(=O)c2ccc(F)cc2)o1)Nc1ccc2c(c1)OCO2 | 26.4% [at 102 µM] (inactive) | –
